Data taken from PubChem BioAssay.
Calls of active or inactive are those of the source.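 How the source made its calls, unless noted: active means compounds that lower survival of HCT116 colon cancer cells in the luminescence readout, no numeric limit stated; inactive means the rest.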

Key:
[1] = Wnt pathway potentiators raising nuclear beta-catenin – imaging, WNT3A-conditioned medium, mouse C2C12, NPC library, primary screen (AID 1117326; in the data active means nuclear beta-catenin stimulation mostly above about 4.2%, no sharp cut-off; inactive means mostly below about 10%; further: reference of the scale not given here); details: stronger effect = higher value
[2] = stimulators of insulin release from INS-1E, primary screen, cell-based, 5 mM glucose, NPC library (AID 1117329;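 active means compound raises insulin release from rat beta cells at 5 mM glucose, no numeric limit stated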; further: reference of the scale not given here); details: rat INS-1E insulin secretion, at 10 µM, stronger effect = higher value
[3] = growth inhibition of GSK3B-pretreated HCT116 cells – cell-based, CellTiter-Glo, 0.2 to 20 µM (AID 1117336;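 active means compounds lowering colon cancer cell viability after pretreatment blocking the GSK3B kinase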); details: HCT116 viability after GSK3B inhibitor, at 20 µM, stronger effect = higher value
[4] = inhibition of endothelial tube formation, primary screen, imaging, VEGF stimulated, CD31 staining, tube area, NPC library (AID 1117340;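 active means compound that reduces growth-factor-driven endothelial tube area in a mixed cell culture, no cutoff stated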); details: VEGF-stimulated ADSC/ECFC co-culture, at 10 µM, stronger effect = higher value
[5] = GLP1 release stimulators, primary, NCI-H716, NPC library (AID 1117341;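 active means compound raises GLP1 secretion from the human gut endocrine cells, with no numeric limit stated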; further: reference of the scale not given here); details: NCI-H716 cells, at 10 µM, stronger effect = higher value
[6] = HCT116 colon cancer cell growth inhibition, primary screen, CellTiter-Glo luminescence, NPC library (AID 1117342); details: at 20 µM (top of the series)
[7] = reduced SW480 viability measured with CellTiter-Glo, NPC library, primary (AID 1117343;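 active means compounds that lower viability of the colon cancer cells in the luminescence readout, with no numeric limit stated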); details: CellTiter-Glo luminescence; at 20 µM (top of the series)
[8] = NPC library primary testing for decreased DLD-1 cell viability via CellTiter-Glo (AID 1117346;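 active means compounds that lower survival of DLD-1 colon cancer cells in the luminescence readout, no cutoff given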); details: DLD-1 viability, CellTiter-Glo luminescence; at 20 µM (top of the series)

N#CCC(=O)NN
inactive: nuclear beta-catenin stimulation ([1]; at 10 µM) 0.4% | insulin secretion stimulation [2] -0.7% | viability decrease [3] 4.45% | tube area decrease [4] 0.1% | GLP1 secretion stimulation [5] -0.8% | inhibition of viability [6] 1.9% | viability decrease (inhibition) [7] 13.4% | viability decrease (inhibition) [8] 4.5%
2.7%: nuclear beta-catenin stimulation ([1]; stimulation, at 2 µM)

O=C1Nc2cc(Cl)ccc2Oc2ccccc21
active: viability decrease [3] 55.1%
-0.5%: nuclear beta-catenin stimulation ([1]; stimulation, at 2 µM)
inactive: nuclear beta-catenin stimulation ([1]; at 10 µM) 0% | insulin secretion stimulation [2] -0.2% | tube area decrease [4] 17.8% | GLP1 secretion stimulation [5] -0.4% | inhibition of viability [6] 10.7% | viability decrease (inhibition) [7] -6.3% | viability decrease (inhibition) [8] -57.3%

CN(C)CCN(Cc1ccsc1)c1ccccn1
inactive: nuclear beta-catenin stimulation ([1]; at 10 µM) -1.6% | insulin secretion stimulation [2] 1.3% | viability decrease [3] 4.6% | tube area decrease [4] -14.7% | GLP1 secretion stimulation [5] -2.8% | inhibition of viability [6] 5.1% | viability decrease (inhibition) [7] -0.5% | viability decrease (inhibition) [8] -3.9%
1.7%: nuclear beta-catenin stimulation ([1]; stimulation, at 2 µM)

Cc1cc2nc3c(=O)[nH]c(=O)nc-3n(C[C@H](O)[C@H](O)[C@H](O)COP(=O)(O)OP(=O)(O)OC[C@H]3O[C@@H](n4cnc5c(N)ncnc54)[C@H](O)[C@H]3O)c2cc1C
0.2%: nuclear beta-catenin stimulation ([1]; stimulation, at 2 µM)
inactive: nuclear beta-catenin stimulation ([1]; at 10 µM) -2.2% | insulin secretion stimulation [2] 5.5% | viability decrease [3] -3.6% | tube area decrease [4] -2.4% | GLP1 secretion stimulation [5] -3.7% | inhibition of viability [6] -18.9% | viability decrease (inhibition) [7] 16.1% | viability decrease (inhibition) [8] -48.9%

CCCCCCCCCCCCCCCCCC(=O)O
0.7%: nuclear beta-catenin stimulation ([1]; stimulation, at 2 µM)
inactive: nuclear beta-catenin stimulation ([1]; at 10 µM) 0.8% | insulin secretion stimulation [2] -1.2% | viability decrease [3] -8.8% | tube area decrease [4] -12.7% | GLP1 secretion stimulation [5] -0.3% | inhibition of viability [6] 1.8% | viability decrease (inhibition) [7] 18.8% | viability decrease (inhibition) [8] -6.85%

CCN(CC)CCN
inactive: nuclear beta-catenin stimulation ([1]; at 10 µM) 0.4% | insulin secretion stimulation [2] 1.7% | viability decrease [3] -6% | tube area decrease [4] 5.8% | GLP1 secretion stimulation [5] -1% | inhibition of viability [6] -0.4% | viability decrease (inhibition) [7] 1.2% | viability decrease (inhibition) [8] -10.7%
-1.7%: nuclear beta-catenin stimulation ([1]; stimulation, at 2 µM)

FC1(F)C(F)(F)C(F)(F)C2(F)C(F)(F)C(F)(F)C(F)(F)C(F)(F)C2(F)C1(F)F (stereo not given)
inactive: nuclear beta-catenin stimulation ([1]; at 10 µM) -0.7% | insulin secretion stimulation [2] 1.3% | viability decrease [3] 17% | tube area decrease [4] 10.2% | GLP1 secretion stimulation [5] -0.8% | inhibition of viability [6] -2.93% | viability decrease (inhibition) [7] 21.7% | viability decrease (inhibition) [8] -11.3%
0.3%: nuclear beta-catenin stimulation ([1]; stimulation, at 2 µM)

C[C@@H](O)[C@H]1C(=O)N2C(C(=O)[O-])=C(SC3Cn4cnc[n+]4C3)[C@H](C)[C@H]12 (stereo not given in full)
-2.1%: nuclear beta-catenin stimulation ([1]; stimulation, at 2 µM)
inactive: nuclear beta-catenin stimulation ([1]; at 10 µM) -0.3% | insulin secretion stimulation [2] 6.4% | viability decrease [3] -16.5% | tube area decrease [4] -9.3% | GLP1 secretion stimulation [5] 0.8% | inhibition of viability [6] 15.4% | viability decrease (inhibition) [7] -6.5% | viability decrease (inhibition) [8] 5.3%

O=C(O)c1ccccc1NCCc1ccccc1
2.5%: nuclear beta-catenin stimulation ([1]; stimulation, at 2 µM)
active: viability decrease (inhibition) [7] 50.6%
inactive: nuclear beta-catenin stimulation ([1]; at 10 µM) 1.2% | insulin secretion stimulation [2] 0.15% | viability decrease [3] 42.9% | tube area decrease [4] 22.2% | GLP1 secretion stimulation [5] 1.4% | inhibition of viability [6] 26.7% | viability decrease (inhibition) [8] -1.8%

CCOC(=O)COc1ccc2c(C)c(CCN(CC)CC)c(=O)oc2c1Cl
-0.4%: nuclear beta-catenin stimulation ([1]; stimulation, at 2 µM)
active: tube area decrease [4] 45.5%
inactive: nuclear beta-catenin stimulation ([1]; at 10 µM) -2.3% | insulin secretion stimulation [2] 0% | viability decrease [3] -5% | GLP1 secretion stimulation [5] 2.5% | inhibition of viability [6] 15.1% | viability decrease (inhibition) [7] 7.8% | viability decrease (inhibition) [8] -17.9%

CN(C)C(=O)CNC(=O)Cc1ccccc1
2.4%: nuclear beta-catenin stimulation ([1]; stimulation, at 2 µM)
inactive: nuclear beta-catenin stimulation ([1]; at 10 µM) -0.3% | insulin secretion stimulation [2] 2.5% | viability decrease [3] 4.9% | tube area decrease [4] 7.1% | GLP1 secretion stimulation [5] -1.3% | inhibition of viability [6] 7.5% | viability decrease (inhibition) [7] -4.5% | viability decrease (inhibition) [8] -0.5%

CC(C)(Cc1c[nH]c2ccccc12)NCC(O)COc1ccccc1C#N (stereo not given)
active: insulin secretion stimulation [2] 44.5% | viability decrease [3] 84.6% | inhibition of viability [6] 87% | viability decrease (inhibition) [7] 109%
0%: nuclear beta-catenin stimulation ([1]; stimulation, at 2 µM)
inactive: nuclear beta-catenin stimulation ([1]; at 10 µM) 0.2% | tube area decrease [4] 12.6% | GLP1 secretion stimulation [5] 3.9% | viability decrease (inhibition) [8] 49.7%

CC(C)=CCOc1ccc(/C=C/C(=O)c2ccc(OCC=C(C)C)cc2OCC(=O)O)cc1
-0.2%: nuclear beta-catenin stimulation ([1]; stimulation, at 2 µM)
active: viability decrease [3] 99.2% | tube area decrease [4] 108% | inhibition of viability [6] 99.6% | viability decrease (inhibition) [7] 102% | viability decrease (inhibition) [8] 102%
inactive: nuclear beta-catenin stimulation ([1]; at 10 µM) 10.1% | insulin secretion stimulation [2] 0.6% | GLP1 secretion stimulation [5] -0.1%

Cc1cccc(C)c1NC(=O)CN1CCCCCC1
0.1%: nuclear beta-catenin stimulation ([1]; stimulation, at 2 µM)
inactive: nuclear beta-catenin stimulation ([1]; at 10 µM) -2% | insulin secretion stimulation [2] 1.9% | viability decrease [3] -6.6% | tube area decrease [4] -7.7% | GLP1 secretion stimulation [5] -1% | inhibition of viability [6] -16.3% | viability decrease (inhibition) [7] 23.3% | viability decrease (inhibition) [8] -8.2%

NCc1ccccc1Sc1ccccc1CO
inactive: nuclear beta-catenin stimulation ([1]; at 10 µM) 0.6% | insulin secretion stimulation [2] -0.8% | viability decrease [3] -138% | tube area decrease [4] -11.8% | GLP1 secretion stimulation [5] 3.3% | inhibition of viability [6] 6.13% | viability decrease (inhibition) [7] 29.2% | viability decrease (inhibition) [8] -10.7%
1%: nuclear beta-catenin stimulation ([1]; stimulation, at 2 µM)
